Screens as filed in PubChem BioAssay.
Rows were chosen to be rich in hits. Some 2.3% of all compounds tested hit in one or more screens of this group.
ATXN2 expr inh: Primary qHTS for Inhibitors of ATXN expression. HEK-293 ATXN2-luciferase reporter, luminescence, 24 h. Potency, µM (series often up to 57 µM), for inactives: top-dose activity change, negative = inhibition, most hits filed as inhibitors. hit rate 0.72% among 360,000. AID 1745845, 2022; note: % is set by controls: 0 for no effect and ±100 for the full control effect; nearly all actives have a fitted effect of over 55% in size
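qHTS (up to 57 uM final) was run with 24 h compound exposure of reporter cells at 37 °C. Each well was multiplexed: SteadyGlo luminescence measured ATXN2-luciferase expression after a fluorogenic Gly-Phe-AFC viability readout (25 uM final).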
ATXN viability: Viability Counterscreen for Primary qHTS for Inhibitors of ATXN expression; S2 cells (HEK-293 line with an ATXN2-luciferase reporter) viability, CellTiter-Fluor protease fluorescence, 24 h; Potency, µM (series often up to 56.7 µM), most hits filed as cytotoxic; AID 651635, 2014; hit rate 0.49% among 400,000; note: nearly all actives have a fitted effect of over 40% in size
HepG2 viability: qHTS for Inhibitors of TGF-b: Cytotox Counterscreen; AID 588856, 2011; HepG2 CAGA-GFP viability, ATP luminescence, 18 h; Potency, µM (series often up to 46.1 µM), for inactives: top-dose activity change, negative = cytotoxicity, usual class: cytotoxic; hit rate 0.76% among 410,000
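CellTiter-Glo luminescence gave cytotoxicity after 18 hours at 37 degrees C. The cells were HepG2 CAGA-GFP in 1% FBS DMEM, stimulated with 500 pg/mL TGF-beta after compound addition. %Activity was normalised to no-cell wells (complete cell-killing) and DMSO (no toxicity), and curves were fitted and classified.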
TGFb inhibitor: qHTS for Inhibitors of TGF-b | HepG2 CAGA-GFP TGF-b/SMAD3 reporter, GFP fluorescence, 18 h; TGF-beta stimulated, 500 pg/mL final | Potency, µM (highest dose often 46.1 µM), for the others: top-dose activity, negative = inhibition, hits mostly inhibitors | hit rate 1.2% among 410,000; note: % is set by controls: 0 for no effect and ±100 for the full control effect; nearly all actives have a fitted effect of over 65% in size
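Per well, imaged GFP fluorescence of HEPG2 CAGA-GFP cells gives the signal; cells get compound, then TGF-beta (500 pg/mL final), 18 h at 37 degrees C; %Activity versus -TGF-beta and +DMSO controls.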
Active calls of the source: *; i = inactive; u = inconclusive; x = not tested or not shown; ! = not active in a repeat; [ ] = remark or other dose. Calls come from the whole dose curve; as a rule, active = well fitted curve in the direction sought with a large enough effect; inconclusive = small, poorly fitted or top-dose-only effect, or another doubt; inactive = no such curve, though single readings can be large; an effect the other way counts as inactive or inconclusive. Potency is the fitted concentration of half-maximal effect.

SMILES | ATXN2 expr inh | ATXN viability | HepG2 viability | TGFb inhibitor
COc1ccccc1OCc1nc(C#N)c(NCc2ccc(C)cc2)o1 | x | x | -16.7% | u
CC[C@H](C)[C@@H](CNC)NC[C@@H](Cc1ccc(O)cc1)NCC(C)(C)C | -6.7% | i | -3.0% | 2.7%
COc1ccc2c(c1)OC(C)CN(CCNC(=O)c1cccc(N3CCNC3=O)c1)C2 (stereo not drawn) | x | i | x | x
CCN(CC)CCC(c1ccc2c(c1)OCO2)c1c(OC)cc(OC)c2ccc(=O)oc12 (stereo not drawn) | 10.3% | 10µM* | -15.7% | -0.1%
CCCCN1C(=O)/C(=C/C=C2\Oc3ccccc3N2CC)SC1=S | -12.6%[11.3 µM] | u | -0.4% | 80.9%
CCOC(=O)c1nc(S(C)(=O)=O)ncc1Cl | u | x | 11.2µM* | u
C#CCOCCOCCOCCNc1nc(N2CCN(C(=O)CCCCCCCCCCNC(=O)[C@@H](CCSC)n3cc(CCO)nn3)CC2)nc(N2CCN(C(=O)CCCCCCCCCCNC(=O)[C@H]([C@@H](C)CC)n3cc(CCCCCN)nn3)CC2)n1 | 28.2µM* | 14.1µM* | -100.7% | u
COc1ccc(F)c(CN2CCOc3ccc(CN4CCCCC4CO)cc3C2)c1 (stereo not drawn) | x | i | x | x
Cc1ccc(-c2csc3ncnc(Sc4nnnn4-c4ccccc4)c23)cc1 | x | x | -97.2% | 6.31µM*
COc1ccccc1-c1cc(C(F)(F)F)nc(S(=O)(=O)CCCC(=O)Nc2ccccc2F)n1 | x | x | 11.2µM* | 3.55µM*
COc1ccccc1-c1ccnc(-n2ncc(C(=O)N3CCN(C4CCCC4)CC3)c2-c2ccco2)n1 | x | i | x | x
CCOc1ccc(N)c(SSc2cc(OCC)ccc2N)c1 | x | 1µM* | 10µM* | 6.31µM*
C#CCOCCOCCOCCNc1nc(N2CCN(C(=O)CCCCCCCCCCNC(=O)[C@H]([C@@H](C)CC)n3cc(CCCCCN)nn3)CC2)nc(N2CCN(C(=O)CCCCCCCCCCNC(=O)[C@@H]([C@H](C)O)n3cc(C)nn3)CC2)n1 | 15.8µM* | 15.8µM* | -102.0% | u
N#CC1=C(N)N2C(=C(C#N)C1c1ccc(Br)cc1)Nc1ccccc12 (stereo not drawn) | u | x | -43.1% | 2.82µM*
CCn1c(/C=C/Nc2ccccc2)[n+](CC)c2cc(Cl)c(Cl)cc21 | u | 31.6µM* | -93.3% | u
Ic1ccc(Nc2nc(NCCN3CCOCC3)nc(N3CCOCC3)n2)cc1 | x | x | -52.4% | 6.3%
COc1cc2cnc(-c3ccccc3)c(-c3ccc(C(F)(F)F)cc3)c2cc1OC | u | u | -34.7% | 11.2µM*
O=C(NCC1CCN(Cc2cccc(Cl)c2)CC1)Nc1ccc(F)c(Cl)c1 | u | 22.4µM* | -112.8% | 22.4µM*
O=C(c1ccccc1)N1CCN(C(=O)c2ccc([N+](=O)[O-])cc2)CC1 | 4.9% | i | 7.7% | -2.0%
Cc1ccc(N=Nc2ccc(O)c3ncccc23)cc1 | 12.6µM* | u | 7.6% | u
O=C(C[n+]1c(Cl)cc(Cl)c2ccccc21)c1ccccc1 | x | x | -21.1% | -18.7%
Cc1ccccc1C(c1ncccc1C)N(C)C(=O)C1CCN(CCOc2ccc(Cl)cc2Cl)CC1 (stereo not drawn) | u | 25.1µM* | -85.7% | u
O=C(Nc1nc2cccc(-c3ccc(CN4CCS(=O)(=O)CC4)cc3)n2n1)C1CC1 | 292.4% | x | x | x
O=C(C[n+]1ccccc1Br)c1ccc(F)cc1 | x | x | 8.1% | 11.9%
O=C(O)c1cn(C2CC2)c2cc(N3CCNCC3)c(F)cc2c1=O | 4.5% | i | x | x
SMILES | ATXN2 expr inh | ATXN viability | HepG2 viability | TGFb inhibitor
O=C(CNC(=O)c1cccnc1)c1ccc(F)cc1 | x | x | 1.0% | 28.3%
NC(=S)NN=C1c2ccccc2-c2ccccc21 | x | 1.41µM* | -110.8% | 6.31µM*
CCc1ccccc1NC(=O)CC1Sc2ccc(C(F)(F)F)cc2NC1=O (stereo not drawn) | -6.9% | i | -51.4% | 12.7%
COc1ccc2sc(N(CCCN(C)C)C(=O)c3ccc(S(=O)(=O)N4CCc5ccccc5C4)cc3)nc2c1 | u | u | -76.3% | 15.8µM*
Cc1ccc2nc(-c3ccccn3)c(N)n2c1 | 0.0% | i | 10µM* | 16.7%
Fc1cc(-c2cccc3ncc(-c4cnn(C5CCNCC5)c4)nc23)cc(F)c1CN1CCOCC1 | 24.3µM* | x | x | x
Cc1ccc2nccc(/C=C/c3ccc(N(C)C)cc3)c2c1 | x | x | -23.7% | 1.4%
CCOc1ccc(OCCNC(=O)c2cc(C3CC3)nc3c2cnn3C(C)C)cc1 | -27.8% | i | -34.4% | 12.6µM*
CCCCCCCCCCCCCCCCCCN(CCCCCCCCCCCCCCCCCC)c1ccc(C=O)cc1 | x | x | 3.5% | 1.2%
COc1ccc(CN2CC[C@H]3C=CC[C@@H](C(=O)Nc4ccc(Cl)c(C(F)(F)F)c4)[C@H]3C2=O)cc1OC | -18.8% | u | -13.8% | 11.2µM*!
O=C(NC(c1ccc(-c2ccccc2)cc1)c1cnccn1)C1CCN(Cc2ccc3c(c2)OCO3)CC1 (stereo not drawn) | u | 31.6µM* | -93.2% | u
Fc1ccc(Nc2nc(SCc3cccc(F)c3)nc3ccccc23)cc1 | x | x | 12.6µM* | u
O=C1Nc2ccccc2N=C(c2ccc3c(c2)OCO3)C1N(CCc1ccccc1)C(=O)CSc1ncccn1 (stereo not drawn) | 6.6% | 7.94µM* | -16.5% | u
COC(=O)[C@H](C)NS(=O)(=O)C1CC1 | x | x | -0.6% | -6.6%
CC1(Cc2c(Cl)cccc2Cl)C(=O)Nc2cc(-c3ccccc3Cl)ccc21 (stereo not drawn) | -28.3% | u | -53.2% | u
COc1ccc(CN2CCCC(Cn3cc(C(=O)N4CCCC4)nn3)C2)c(O)c1 (stereo not drawn) | x | i | x | x
O=c1c2ccccc2oc2ccc(-c3ccoc3)cc12 | x | x | -16.3% | u
C[C@]12CC[C@@H]3c4ccc(O)cc4CC[C@H]3[C@H]1CC[C@H]2O | -17.1% | x | x | x
Cc1cc[n+](C2CCCCC2)c2ccccc12 | x | x | -2.0% | -4.3%
CCC1(C2CCN(Cc3ccc(OC)cc3)CC2)NC(=O)N(CC2COc3ccccc3O2)C1=O (stereo not drawn) | x | i | x | x
CC(C)c1ccc(CN2CCC3(CCC(CNC(=O)c4ccn(C)n4)O3)CC2)cc1 (stereo not drawn) | x | i | x | x
Cc1ccc(C2CC(=O)Nc3cc4c(cc32)OCCO4)cc1Br (stereo not drawn) | -17.6% | i | -38.0% | 12.6µM*
O=C(Cn1c2ccccc2c(=O)c2ccccc21)N/N=C/c1ccc(N2CCCC2)c([N+](=O)[O-])c1 | 31.6µM* | x | -50.2% | -21.0%
Cc1cc(NC(=O)CN(C)S(=O)(=O)c2ccc3c(c2)CCCC(=O)N3)ccc1Br | 15.8µM* | x | -27.7% | -14.3%
